According to PubChem BioAssay (Tox21):
Records with an inconclusive call do not appear. The source made the active and inactive calls. Unless noted, the call rests on the fitted dose curve; in most records, active means well fitted curve in the direction sought with a large enough effect in the repeat runs; inconclusive means weak or mixed curves; inactive means no such curve, though single readings can be large; an effect the other way counts as inactive or inconclusive.

Key:
[1] = qHTS assay for small molecule agonists of the p53 signaling pathway (AID 651631; calls by dose curve; further: nearly all actives have a fitted effect of over 15% in size; further: potency means the concentration at half of the fitted maximal effect)
How it was run: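 Agonist mode screen using a stably integrated beta-lactamase gene under p53 response elements in HCT-116 cells. Compound exposure lasts 16 h at 37 °C; fluorescence intensity is measured following 2 h FRET substrate loading.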

[2] = qHTS assay for small molecules that induce genotoxicity in human embryonic kidney cells expressing luciferase-tagged ATAD5 (AID 651632); further: nearly all actives have a fitted effect of over 15% in size
How it was run: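 A rise in luciferase signal from ATAD5-tagged HEK293T cells marks genetic stress. Cells were exposed to compounds for 16 hr at 37C, 5% CO2, then luciferase was quantified after a 30 min room-temperature incubation with Amplite.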

[3] = qHTS assay for small molecule agonists of the p53 signaling pathway - cell viability (AID 651633; calls by dose curve;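 further: p53RE-bla HCT reporter cells with a stable beta-lactamase p53 reporter; series mostly up to about 83 µM; nearly all actives have a fitted effect of over 30% in size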)
How it was run: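 p53RE-bla cells were treated with compound for 16 hours at 37 C. Cytotoxicity was then measured as CellTiter-Glo luminescence after 30 min at room temperature.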

[4] = qHTS assay for small molecules that induce genotoxicity in human embryonic kidney cells expressing luciferase-tagged ATAD5 - cell viability (AID 651634; calls by dose curve; further: nearly all actives have a fitted effect of over 25% in size)
How it was run: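 Cytotoxicity counter-readout: after 15.5 hr compound treatment at 37C, live-cell protease activity in ATAD5-luciferase HEK293T cells measured by CellTiter-Fluor fluorescence, 30 min development at 37C.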

[5] = qHTS assay for small molecule disruptors of the mitochondrial membrane potential (AID 720635); further: potency means the concentration at half of the fitted maximal effect
How it was run: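 HepG2 cells exposed to compound 1 hr at 37C, then Mito-MPS dye 30 min. Ratio read of aggregate (540/590 nm) versus monomer (490/535 nm) fluorescence.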

[6] = qHTS assay to test for compound auto fluorescence at 590 nm (red) in HepG2 cells (AID 720674)
How it was run: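 Fluorescence at 590 nm emission following 540 nm excitation was recorded from HepG2 wells one hour after compound transfer, with DMSO-only wells as vehicle and Rose Bengal sodium equivalency as the scale.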

[7] = qHTS assay to test for compound auto fluorescence at 535 nm (green) in HepG2 cells (AID 720675)
[8] = qHTS assay to test for compound auto fluorescence at 460 nm (blue) in HEK293 cells (AID 720678)
How it was run: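 Triamterene serves as the blue fluorophore standard. Compound signal at 405/460 nm is read in HEK293 wells (2,000 cells, 10% dialyzed FBS) after overnight treatment at 37C.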

[9] = qHTS assay to test for compound auto fluorescence at 590 nm (red) in HEK293 cells (AID 720679)
How it was run: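 We plated HEK293 cells in 10% dialyzed FBS medium, let them adhere for 4-5 hr, then added 23 nL compound. Overnight at 37C and 5% CO2 preceded fluorescence measurement at 540/590nm.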

[10] = qHTS assay to test for compound auto fluorescence at 535 nm (green) in HEK293 cells (AID 720680)
[11] = qHTS assay to test for compound auto fluorescence at 460 nm (blue) in HEK293 cell free culture (AID 720681)
How it was run: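 Compounds were added to cell-free DMEM with 10% FBS and fluorescence read directly. The blue channel used 405 nm excitation and 460 nm emission, with triamterene as the reference fluorophore.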

[12] = qHTS assay to test for compound auto fluorescence at 535 nm (green) in HEK293 cell free culture (AID 720682)
How it was run: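 No cells present: wells hold DMEM supplemented with 10% FBS, into which compound or vehicle is pinned. Green emission is then recorded (485 nm excitation, 535 nm emission) and scaled to fluorescein.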

[13] = qHTS assay to test for compound auto fluorescence at 590 nm (red) in HEK293 cell free culture (AID 720683)
How it was run: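 Cell-free wells of DMEM with 10% FBS received compound, and intrinsic fluorescence was read at excitation/emission 540/590 nm. Values expressed as equivalence to Rose Bengal sodium.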

[14] = qHTS assay to test for compound auto fluorescence at 590 nm (red) in HepG2 cell free culture (AID 720684)
How it was run: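 Auto fluorescence equivalency versus Rose Bengal sodium, red channel Ex/Em 540/590 nm; compounds in cell-free MEM/10% FBS; DMSO vehicle control.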

[15] = qHTS assay to test for compound auto fluorescence at 460 nm (blue) in HepG2 cell free culture (AID 720685)
How it was run: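 Cell-free plates of MEM plus 10% FBS received 23 nL compound or DMSO vehicle; blue-channel (405/460 nm) intensity scored against triamterene as reference fluorophore.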

[16] = qHTS assay to test for compound auto fluorescence at 535 nm (green) in HepG2 cell free culture (AID 720686)
[17] = qHTS assay to test for compound auto fluorescence at 460 nm (blue) in HepG2 cells (AID 720687)
How it was run: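 HepG2 cells in MEM with 10% FBS, attached overnight at 37 C, were exposed to compound or DMSO for 1 hr at 37 C, 5% CO2. Blue fluorescence was read at 405/460 nm, with triamterene as reference fluorophore.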

[18] = target: Glucocorticoid receptor (Homo sapiens) (UniProt P04150); assay: qHTS assay to identify small molecule agonists of the glucocorticoid receptor (GR) signaling pathway (AID 720691; active means well fitted activation curve with a large enough effect in the signal ratio in the repeat runs, not every such curve was filed as active; the % refers to the signal ratio)
Sequence of Glucocorticoid receptor (Homo sapiens) (P04150 whole entry, looked up): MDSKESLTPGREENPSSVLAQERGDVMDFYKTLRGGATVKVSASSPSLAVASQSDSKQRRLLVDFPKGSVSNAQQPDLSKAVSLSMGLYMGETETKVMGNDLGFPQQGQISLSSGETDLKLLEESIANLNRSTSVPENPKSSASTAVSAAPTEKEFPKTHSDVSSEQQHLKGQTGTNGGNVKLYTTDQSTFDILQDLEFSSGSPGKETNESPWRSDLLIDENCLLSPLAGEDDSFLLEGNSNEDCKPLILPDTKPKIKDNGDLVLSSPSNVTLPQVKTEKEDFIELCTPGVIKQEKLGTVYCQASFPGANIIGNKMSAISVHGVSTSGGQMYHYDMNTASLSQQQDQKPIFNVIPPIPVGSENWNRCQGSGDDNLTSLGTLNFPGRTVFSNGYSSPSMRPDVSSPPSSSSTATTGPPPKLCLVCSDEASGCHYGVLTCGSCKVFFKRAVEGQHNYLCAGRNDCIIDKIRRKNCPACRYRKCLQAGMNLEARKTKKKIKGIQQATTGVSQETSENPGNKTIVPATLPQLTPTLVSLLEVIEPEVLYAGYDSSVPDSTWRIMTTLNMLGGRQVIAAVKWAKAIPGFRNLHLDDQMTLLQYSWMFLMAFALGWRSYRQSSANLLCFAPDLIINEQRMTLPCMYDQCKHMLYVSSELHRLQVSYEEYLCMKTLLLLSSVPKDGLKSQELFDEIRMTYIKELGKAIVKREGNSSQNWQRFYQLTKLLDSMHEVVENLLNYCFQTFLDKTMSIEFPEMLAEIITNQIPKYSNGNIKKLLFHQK
How it was run: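 Agonist-mode qHTS in HeLa cells stably expressing a glucocorticoid-response-element beta-lactamase reporter. Fluorescence intensity read with FRET substrate (2 h, room temperature) after 18 h compound treatment at 37 C.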

[19] = target: Glucocorticoid receptor (Homo sapiens) (UniProt P04150); assay: qHTS assay to identify small molecule antagonists of the glucocorticoid receptor (GR) signaling pathway (AID 720692; active means well fitted inhibition curve with a large enough effect in the signal ratio in the repeat runs, not every such curve was filed as active; the % refers to the signal ratio)
How it was run: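 Inhibition of dexamethasone-driven (5 nM final) beta-lactamase expression was measured in GRE-reporter HeLa cells over 18 h at 37C. Fluorescence was read after 2 h with the B/G FRET substrate at room temperature.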

[20] = qHTS assay for small molecule disruptors of the mitochondrial membrane potential - cell viability (AID 720634; calls by dose curve;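 further: human HepG2 liver cancer cells; series mostly up to about 83 µM; nearly all actives have a fitted effect of over 20% in size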)
How it was run: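 Cytotoxicity was quantified from ATP content by CellTiter-Glo luminescence in the same wells as the MMP dye read-out. HepG2 (2,000 cells/well) were plated overnight and exposed to compounds for 1 hr at 37 C.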

Measured: Potency

Oc1ccc(Sc2ccc(O)cc2)cc1
active: [1] 57.2 µM | [5] 18.1 µM
not listed: [20]
inactive: all other assays above

CCCCC(CC)COCCCN (configuration not stated)
not listed: [5] | [16] | [18] | [20]
inactive: all other assays above

CC[C@H](C)[C@@H](C(=O)O)n1sc2ccccc2c1=O
not listed: [5] | [7] | [15] | [18]
inactive: all other assays above

CC(C)c1cccc(C(C)C)c1NC(=O)NS(=O)(=O)c1cc(C(C)(C)O)co1
not listed: [5] | [7] | [16] | [18]
inactive: all other assays above

Nc1nc(N)c(-c2ccccc2)s1
not listed: [8] | [19] | [20]
inactive: all other assays above

Cc1cccc(C(C)(C)C)c1O
not listed: [12] | [20]
inactive: all other assays above
